Assay results as given in ChEMBL document CHEMBL3988442, “University of Dundee, Small-Polar-MMV Screening Library” (2021).
Out of some 53,000 compounds screened, about 900 (1.7%) showed an effect of 50% or more. The full list was thinned out, with strong results kept by preference.

tested on: Mycobacterium tuberculosis; test: Cornell - Phenotypic assay to identify agents that inhibit growth of Mycobacterium tuberculosis; format: functional; parameters: scale not given: direction of the effect not stated beside the values; conditions: 10 mM as filed; unlikely as a test dose

SMILES	Percent Effect
COc1cccc(NC(=O)c2nc3ccccc3n(C)c2=O)c1	19.08%
COc1ccc(-c2cc(C3CCCNC3)ccn2)cc1.Cl (stereo unspecified)	13.34%
OCc1ccc(CN(CCCn2ccnc2)Cc2cccnc2)o1	33.2%
CC(N)Cc1ccccc1Sc1ccccc1.O=C(O)/C=C\C(=O)O (stereo unspecified)	13.46%
COc1nsc2nc(C3CCCN3c3ncccn3)ccc12 (stereo unspecified)	56.9%
CC(Cn1cccn1)NCc1csc(-c2ccsc2)n1 (stereo unspecified)	13.88%
Cn1c(=O)c2c(c3ccccc31)OC(C)(C)CC2	17.08%
CN1CC[C@]2(CN(CC3CC3)C[C@H]2c2ccccc2)C1=O	-29.63%
NC(=O)Nc1cccc(Oc2ccccn2)c1	3.298%
CC(=O)Nc1nc(SCc2ccc3c(c2)OCO3)ns1	6.348%
Cc1nn(C)c(N(C)C)c1CNC(C)COc1cccc(F)c1 (stereo unspecified)	24.93%
COc1ccc2c(c1)C1(CCN(Cc3nccs3)CC1)N(C)CC2.O=C(O)C(F)(F)F.O=C(O)C(F)(F)F	-9.444%
CN1C(=O)COc2cc(NC(=O)CCc3nc4cccnc4[nH]3)ccc21	11.88%
Cc1nn(C)cc1CN1CCc2nc3sccc3c(=O)n2CC1	50.52%
CC(=O)N1CCN(C(C)c2nnc(CC(C)C)o2)CC1 (stereo unspecified)	3.173%
COc1cc(C(=O)N(CCC#N)Cc2ccccn2)ccc1C	2.226%
CC(=O)Nc1nc(C(=O)N2CCC(Nc3cccnn3)CC2)cs1	-42.9%
c1ccc(CCN2CC(n3cccn3)C2)nc1	-9.048%
CCc1csc(CNc2nc3c(s2)c(C)nn3C)n1	-15.98%
CN(C)CCOC1CC2(CCN(c3cnccn3)CC2)c2ccccc21.O=C(O)C(F)(F)F (stereo unspecified)	-38.38%
O=C(Nc1nc2c(s1)CN(S(=O)(=O)C1CC1)CC2)c1c(F)cccc1F	0.32%
Cc1ncc(CN2CCC(c3nc(O)cc(-c4ccsc4)n3)CC2)cn1	21.36%

SMILES	Percent Effect
Cc1ccsc1CN(CCN(C)C)Cc1ccccn1	3.624%
O=C(c1cc(C2CC2)[nH]n1)N1CCN(Cc2ccsc2)CC1	6.464%
CCOc1cc(C)c(-c2cc(N)[nH]n2)cc1OCC	10.44%
O=C(c1nc(Cc2c[nH]c3ccccc23)no1)N1CCCCC1	-4.941%
CC(C)OCCn1nnnc1Cc1ccc(Br)cc1	80.17%
Cc1ccc(CC(=O)NC(C)C(=O)N2CCS(=O)(=O)CC2)s1 (stereo unspecified)	63.58%
CC(=O)N[C@@H]1CN(Cc2cccs2)C[C@H]1c1ccc(C)o1	10.2%
O=C(CSC1CCc2ccccc2NC1=O)NCCc1ccc(O)cc1 (stereo unspecified)	-13.35%
CN(Cc1nnc(C2CC2)n1C)C1CCN(Cc2ccncc2)C1 (stereo unspecified)	-21.05%
COCCNC(=O)c1cc2c(c3ccccc3n2C)n1C(=O)N(C)C	18.89%
COC(=O)c1cccn1C1CCN(C(=O)c2ccc(C)[nH]c2=O)CC1	-31.25%
Cc1nn(CC(C)C)c(N(C)C)c1CNCCS(C)(=O)=O	83.1%
CC(C)c1nn(C)c(N(C)C)c1CNCC(O)c1ccccc1 (stereo unspecified)	39.56%
O=C(O)C(F)(F)F.O=C(O)C(F)(F)F.c1c(CN2CCCC2)nc2n1CCN(C1CCOCC1)C2	3.362%
CN(C)Cc1cnc(C2CN(C(=O)c3ccccc3Cl)CCO2)[nH]1 (stereo unspecified)	-0.6177%
CO[C@@H]1CC[C@H]2[C@H]1OCCN2C(=O)COc1ccc(F)cc1	15.86%
CNc1ncc2c(n1)CN(CCc1ccc(Cl)cc1)C2=O	6.698%
OCCn1nnnc1Cc1ccc(Br)cc1	32.76%
CN1CCc2nnc(C3CCCN3S(=O)(=O)c3ccc(F)cc3)n2CC1 (stereo unspecified)	59.34%
C/N=C1\c2cc3cc(OC)ccc3n2CCN1C.Cl	-3.392%
Cc1cc2[nH]c(O)nc2cc1NCc1ccccc1	38.01%
c1ccc(-c2cc(CN3C[C@@H]4CC[C@H](C3)N(CC3CCC3)C4)on2)cc1	96.75%

SMILES	Percent Effect
CC(=O)N1CCCC1c1nc(C)c2c(n1)N(Cc1ccccn1)CCC2 (stereo unspecified)	-10.82%
O=C1CC[C@@H](CN(Cc2ccncc2)Cc2nc(-c3cccs3)no2)N1	-23.52%
CCOCCC1(CNC(=O)c2ccncc2)CCC1	19.62%
CC(C)c1cc(C(=O)O)nc2[nH]c(=O)[nH]c(=O)c12	12.95%
Cc1c(C(=O)N2CCC(C(=O)c3nc4ccccc4s3)CC2)cnn1C	60.09%
CC(C)c1noc(C[S+]([O-])CC(=O)Nc2ccc(F)c(F)c2)n1 (stereo unspecified)	60.65%
COCC(=O)NC(c1ccccc1)c1ccc2c(c1)CCCO2 (stereo unspecified)	34.89%
COC(=O)C1=NN2C(=NS(=O)(=O)c3ccccc32)N1	46.07%
COc1ccc(C(=O)N2CCCC(C)C2)cc1F (stereo unspecified)	-4.81%
COC(=O)C1CCN(C(=O)c2nnc3ccc(Cl)cc3n2)CC1	106.2%
CC1(Cc2ccc(F)cc2)Cc2cc(C(=O)NCCO)ccc2O1 (stereo unspecified)	0.603%
Cc1cnn(CCNCc2ccc(OCc3cccnc3)cc2)c1	-17.94%
CCCC1(CO)CCCN(c2ncnc3c2c(C)nn3C)C1 (stereo unspecified)	-13.93%
CCCn1nccc1C(=O)Nc1ncc(C)s1	29.79%
Cc1ccccc1CC(=O)N1CCCn2cncc2C1	-17.85%
Cc1nc2sccn2c1CN(CCCN(C)C)Cc1ccccn1.O=C(O)CC(O)(CC(=O)O)C(=O)O	51.28%
Cc1cccnc1[C@H](C)Nc1nc(-c2cccnc2)nc2c1CNC2	56.46%
O=C(NCCCO)Nc1cnc2cc(Cl)ccc2c1O	81.69%
COC(=O)CCc1c(C)nn(-c2nc(C)cc(=O)[nH]2)c1C	23.13%
COCCNc1ncc(-c2cc(C)no2)c(-c2ccco2)n1	-34.06%
COC(=O)c1ccn(CC(=O)Nc2nn(CC3CC3)c3ccccc23)n1	50.91%
CNC(=O)[C@@H]1CN(C(=O)CCOC)C[C@H]1c1ccnc(N2CCCC2)n1.Cl	43.65%
